Measurements taken from PubChem BioAssay AID2284145 (EPA ToxCast).
Calls of active or inactive are those of the source. Rule for the calls: active = hit-call score of the fitted dose curve at least 0.9, where 1 is the maximum; inactive = score below 0.9.

Each compound was assayed against human Adrenoceptor beta1 Antagonism, ADRB1 (gene 153) (UniProt P08588) (assay: ERF_TW_GPCR_hADRB1: Eurofins (ERF) G Protein-Coupled Receptor (GPCR) Radioligand Binding LeadHunter Assay for human Adrenoceptor beta1 Antagonism).
Description: ERF_TW_GPCR_hADRB1 is a biochemical, single-readout assay that uses extracted gene-proteins in a cell-free assay. Measurements were taken 2 hour after chemical dosing in a 96-well plate. See beta1 Human Adrenoceptor GPCR Binding (Antagonist Radioligand) Assay, Panlabs.ERF_TW_GPCR_hADRB1 is an assay component calculated from the ERF_TW_GPCR_hADRB1 assay. It is designed to measure radioligand binding using a type of binding reporter as detected by scintillation counting with radiometry technology.Data from the assay component ERF_TW_GPCR_hADRB1 was analyzed at the assay endpoint, ERF_TW_GPCR_hADRB1, in the positive analysis fitting direction relative to DMSO as the negative control and baseline of activity. Using a type of binding reporter, loss-of-signal activity can be used to understand changes in radioligand binding as they relate to gene ADRB1. To generalize the intended target to other relatable targets, this assay endpoint is annotated to the gpcr intended target family, where the subfamily is adrenoceptor.
Human recombinant adrenergic beta1 receptors expressed in HEK 293 cells are used in modified Tris-HCl buffer pH 7.4. A 25 ug aliquot is incubated with 0.03 nM [125I]Cyanopindolol for 120 minutes at 25C. […] Receptors are filtered and washed, the filters are then counted to determine [125I]Cyanopindolol specifically bound. […]

Chain of human Adrenoceptor beta1 Antagonism, ADRB1 (gene 153) (P08588 whole entry, looked up): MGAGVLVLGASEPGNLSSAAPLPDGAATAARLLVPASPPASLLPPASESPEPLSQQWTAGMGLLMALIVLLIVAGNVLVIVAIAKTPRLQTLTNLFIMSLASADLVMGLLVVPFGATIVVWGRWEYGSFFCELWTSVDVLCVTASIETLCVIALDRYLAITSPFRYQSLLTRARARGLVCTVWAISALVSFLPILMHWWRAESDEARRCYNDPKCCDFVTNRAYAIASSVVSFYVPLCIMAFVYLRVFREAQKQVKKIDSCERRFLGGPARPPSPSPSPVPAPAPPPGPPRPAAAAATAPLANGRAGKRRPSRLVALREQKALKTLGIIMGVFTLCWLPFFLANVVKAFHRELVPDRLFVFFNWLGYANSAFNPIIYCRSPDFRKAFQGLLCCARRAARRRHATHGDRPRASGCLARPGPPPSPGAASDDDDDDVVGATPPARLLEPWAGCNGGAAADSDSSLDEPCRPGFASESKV

SMILES | AC50
O=C(/C=C/c1ccc(O)cc1)CC(=O)/C=C/c1ccc(O)cc1 | 1130 nM (active)
